{"source": "paper PMC7819943", "about": "“Rice protein-binding microarrays: a tool to detect cis-acting elements near promoter regions in rice”", "note": "Whole data set: some 68,000 sequences, median “fluorescence intensity (a.u.)” near 9,100, cut for the highest 2% near 16,000. The entries come from a sample that favours the highest values as a whole."}
{"target": "OsWRKY34 (Oryza sativa, UniProt Q0JBA9 1-250)", "sequence (Q0JBA9 entry or part of it)": "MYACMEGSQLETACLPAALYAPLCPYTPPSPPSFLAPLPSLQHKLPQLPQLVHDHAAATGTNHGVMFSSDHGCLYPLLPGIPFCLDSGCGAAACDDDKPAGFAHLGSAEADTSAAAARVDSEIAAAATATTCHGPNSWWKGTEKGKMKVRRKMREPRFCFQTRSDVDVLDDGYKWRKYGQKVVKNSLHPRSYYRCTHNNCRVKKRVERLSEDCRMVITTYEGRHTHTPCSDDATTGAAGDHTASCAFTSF", "assay": "protein-binding microarray (RPBM); PBS, 2% BSA, 51.3 ng/ul salmon testes DNA, 50 uM zinc acetate, 200 nM TF, 25 C, 1 h; high values mean tight binding", "conditions": "protein: recombinant; tags: N-terminal polyhistidine and DsRed monomer fusion (pET32a); label: CyDye5-dUTP incorporated in the synthesized complementary strand; 3' TTTTT single-stranded linker to array surface; dsDNA, one strand shown", "in_short": "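A custom Agilent array was converted to double-stranded form by primer extension with Cy5-dUTP and blocked with 2% BSA. Protein at 200 nM in PBS with 2% BSA, salmon testes DNA and 50 µM zinc acetate was applied for 1 h at 25 °C, followed by washing. The proteins were polyhistidine–DsRed N-terminal fusions of transcription factors, expressed in E. coli BL21-CodonPlus and Ni–NTA-purified. The binding signal is per-feature fluorescence intensity (arbitrary units) from an Axon 4000B scanner.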"}
{"sequence": "AGAACAGTTTTTAATCTGACATGTGCCTGTAGTTTGTTGTCGGAGTCACCTAGTGCAG", "binding signal": "10600 fluorescence intensity (a.u.)"}
{"sequence": "CGTTTTATTTTTGGTTGTTTTTCTGTTTGGGTTTTGATTTCGGAGTCACCTAGTGCAG", "binding signal": "11300 fluorescence intensity (a.u.)"}
{"sequence": "TCATCTCCATCTTTTTATTTACACGCACACTTCTCAAACTCGGAGTCACCTAGTGCAG", "binding signal": "11100 fluorescence intensity (a.u.)"}
{"sequence": "CTTTCTTGCAATTTTGGTCTTCTTTCCTTTTGATTTGGTTCGGAGTCACCTAGTGCAG", "binding signal": "9200 fluorescence intensity (a.u.)"}
{"sequence": "CTATATATTTACCCACTGTATACCTCTGTCATGAAAGCATCGGAGTCACCTAGTGCAG", "binding signal": "11500 fluorescence intensity (a.u.)"}
{"sequence": "CCTAGTCGGCTTCGCCTCCGCTTCCTCGTCTCGTCTCCCTCGGAGTCACCTAGTGCAG", "binding signal": "8160 fluorescence intensity (a.u.)"}
{"sequence": "GGATTTCCTGGGCGGGCGGGGCGCGGATAAGGGGTGTGTGCGGAGTCACCTAGTGCAG", "binding signal": "17000 fluorescence intensity (a.u.)"}
{"sequence": "TTTCTTGGTCTTTGGGTTAAATGTGGTTATGCCTTATATTCGGAGTCACCTAGTGCAG", "binding signal": "8260 fluorescence intensity (a.u.)"}
{"sequence": "TACTTTATCCGCGGCGGGTAGCTGGGGAGGGAGGGGAGGCCGGAGTCACCTAGTGCAG", "binding signal": "22500 fluorescence intensity (a.u.)"}
{"sequence": "TTTTATGTTTGTTGGTTGTTGAGTTTATGTGATTATATTTCGGAGTCACCTAGTGCAG", "binding signal": "9050 fluorescence intensity (a.u.)"}
{"sequence": "CCATGTCCGGATTCTCTAGGATTGCCTCCAATTTCTTCGCCGGAGTCACCTAGTGCAG", "binding signal": "8890 fluorescence intensity (a.u.)"}
{"sequence": "CGACGCGCCATCGCCTCGCCTCTCACCTACTGCCTCGTCCCGGAGTCACCTAGTGCAG", "binding signal": "8820 fluorescence intensity (a.u.)"}
{"sequence": "TCTCTGGTGGCTCCCTGGCGCTCCTCTTCACTCCATCCTCCGGAGTCACCTAGTGCAG", "binding signal": "9090 fluorescence intensity (a.u.)"}
{"sequence": "ATCGCTGCTGTCTTCTCAAATTATAATTTACCGTTTTTAACGGAGTCACCTAGTGCAG", "binding signal": "8090 fluorescence intensity (a.u.)"}
{"sequence": "GAGATGGGGAGGGAGGCCGGCCGGGAGAGGGAGAGAGAGGCGGAGTCACCTAGTGCAG", "binding signal": "8890 fluorescence intensity (a.u.)"}
{"sequence": "TGACGACGCCATTGACTTTTGAACACATGTTTGACCATTCCGGAGTCACCTAGTGCAG", "binding signal": "15900 fluorescence intensity (a.u.)"}
{"sequence": "CTGCTGCGAGGGTGGGTGTTGCTTGTACCGGGCGGGGATGCGGAGTCACCTAGTGCAG", "binding signal": "20300 fluorescence intensity (a.u.)"}
{"sequence": "ATGTTTTTCTTTTCTTTCTTCTTTTTTTTGTTTTTGACCTCGGAGTCACCTAGTGCAG", "binding signal": "11900 fluorescence intensity (a.u.)"}
{"sequence": "GCGGGCAGTGGGCGCGAGATCTCATCCGAGTGGGTGGGCGCGGAGTCACCTAGTGCAG", "binding signal": "8060 fluorescence intensity (a.u.)"}
{"sequence": "TCGAACTATGTTTCTGGAGTTGTTTGTGTTAAAGTCCCAACGGAGTCACCTAGTGCAG", "binding signal": "8860 fluorescence intensity (a.u.)"}
{"sequence": "TATATACTCCCTCCATATTTTAATGTATGACGCCGTTGACCGGAGTCACCTAGTGCAG", "binding signal": "9880 fluorescence intensity (a.u.)"}
{"sequence": "GGATTTTAAGTTTTTACTTGCACTGTTTGACCATTCGTCTCGGAGTCACCTAGTGCAG", "binding signal": "9200 fluorescence intensity (a.u.)"}
{"sequence": "TCCCGACACCGGCTGTCCACTTCGCTCTGCTCCACGCCGCCGGAGTCACCTAGTGCAG", "binding signal": "8660 fluorescence intensity (a.u.)"}
